Source: PubChem
Most compounds without a hit are left out; they make up all but 8.3% or so of the library.
HCMV inh = qHTS Assay for inhibitors of the human cytomegalovirus (HCMV); HFF cells, HCMV-luciferase reporter, 72 h; stronger effect = lower value; actives 4.5% (n = 410,000); AID 1259415, 2018; activity change, negative = inhibition, % at 57.5 µM; in the data active means activity change below about -60%; inconclusive means no clear call, values can overlap the other calls; inactive means above about -39%
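Cell-based, HFFs, 1000 cells/well, 16 h 37C; cpds in DMSO + HCMV-luc, MOI 1 PFU/cell; 72 h 37C; OneGlo luminescence after 5 min RT; norm. to buffer vs Salinomycin 10uM.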
FMDV inh = High Throughput Screening for Foot and Mouth Disease Virus Antivirals; actives 1.2% (n = 410,000); Potency, µM (titrated, usually from 57.9 µM), for inactives: at the highest dose activity change, negative = inhibition, actives largely listed as inhibitors; AID 1159524, 2015; FMDV antiviral cell-based qHTS; calls by dose curve; tested in HEK293T cells; further: read-out not given here; potency means the concentration at half of the fitted maximal effect; nearly all actives have a fitted effect of over 45% in size
FBPA Giardia inh = qHTS Assay for Inhibitors of Fructose-1,6-bisphosphate Aldolase from Giardia Lamblia; A8B2U2; purified Giardia FBPA; Potency, µM (doses to about 59.6 µM), for the others: at the top dose activity, negative = inhibition, actives largely listed as inhibitors; actives 0.71% (n = 290,000); further: potency means the concentration at half of the fitted maximal effect; nearly all actives have a fitted effect of over 55% in size
Target sequence (A8B2U2 whole entry, looked up): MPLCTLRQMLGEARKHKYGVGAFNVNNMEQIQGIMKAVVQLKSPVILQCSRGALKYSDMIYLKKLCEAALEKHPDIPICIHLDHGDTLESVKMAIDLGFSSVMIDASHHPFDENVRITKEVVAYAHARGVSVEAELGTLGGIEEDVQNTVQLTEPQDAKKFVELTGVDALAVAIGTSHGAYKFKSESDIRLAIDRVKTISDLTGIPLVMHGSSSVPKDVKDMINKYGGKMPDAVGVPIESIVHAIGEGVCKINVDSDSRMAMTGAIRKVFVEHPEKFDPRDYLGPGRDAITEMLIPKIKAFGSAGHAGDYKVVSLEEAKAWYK
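Giardia FBPA (40 nM reagent) was preincubated 10 min at RT with compound (up to 57.5 uM final), then substrate plus GAPDH/TPI/NAD/arsenate coupling system with diaphorase/resazurin was added; resorufin fluorescence (525/598 nm) was read after 20 min.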
LASV entry inh = qHTS for Inhibitors of binding or entry into cells for Lassa Virus; Lassa virus pseudotype entry inhibition, cell reporter; Potency, µM (highest dose often 37.9 µM), inactives show at the highest dose activity change, negative = inhibition, hits mostly inhibitors; actives 1.2% (n = 300,000); AID 540256, 2011; calls by dose curve; tested in HEK293 cells; further: potency means the concentration at half of the fitted maximal effect; nearly all actives have a fitted effect of over 50% in size
Marburg entry inh = qHTS for inhibitors of binding or entry into cells for Marburg Virus | Marburg virus pseudotyped entry inhibition, cell reporter | Potency, µM (highest dose often 37.8 µM), for the others: at the top dose activity change, negative = inhibition, actives largely listed as inhibitors | actives 1.8% (n = 300,000); calls by dose curve; tested in HEK293 cells; further: potency means the concentration at half of the fitted maximal effect
HCV inh = qHTS Assay for Inhibitors of Hepatitis C Virus (HCV); actives 3.4% (n = 340,000); Potency, µM (highest dose often 41.8 µM), inactives show top-dose activity change, negative = inhibition, usual class: inhibitors; Huh7.5.1 HCVcc-Cre infection, luciferase reporter, 44 h; further: potency means the concentration at half of the fitted maximal effect
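HCVcc-Cre virus at an moi near 0.5 was added right after compound to cells cultured 4 h from seeding (1,000 cells/well). Luciferase activity was determined 44 h later, 15 min after substrate addition at RT.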
Active calls of the source: *; ? = inconclusive; nt = not tested or not shown; [ ] = dose if it differs, or a comment. Unless noted, the call rests on the fitted dose curve; in most records, active means well fitted curve in the direction sought with a large enough effect; inconclusive means small, poorly fitted or top-dose-only effect, or another doubt; inactive means no such curve, though single readings can be large; an effect the other way counts as inactive or inconclusive. On the % scale 0 is the no-effect control and ±100 the full control effect.

SMILES	HCMV inh	FMDV inh	FBPA Giardia inh	LASV entry inh	Marburg entry inh	HCV inh
CCn1c2ccccc2c2cc(/C=N/NC(=O)c3ccc(O)cc3)ccc21	-38	-22%	-11%	5µM*	7.1µM*	18µM*
CCc1c(C(=O)Nc2ccc(S(=O)(=O)N3CCOCC3)cc2)csc1C	11	-24%	-13%	-21%	6%	10µM*
Oc1ccccc1C=NNC(=S)NC1CC2C=CC1C2 (centres undefined)	-71*	58%	nt	nt	nt	nt
Cn1c(Nc2ccccc2)nc2cnc(-c3ccc(S(C)(=O)=O)cc3)cc21	-4	nt	nt	nt	nt	nt
CCOc1ccccc1NC(=O)c1ccc(F)c(S(=O)(=O)N2CCN(c3ccc(F)cc3)CC2)c1	?	-21%	nt	-9%[46.1 µM]	nt	nt
CCn1c(C)c(C(C)=O)c(N2CCN(C(c3ccccc3)c3ccccc3)CC2)nc1=S	-18	32µM*	-8%	?	?	6.3µM*
Cc1ccc(C)c(-c2cc(C(=O)Nc3cccc(C(=O)O)c3)c3ccccc3n2)c1	-15	21%	-9%	19%	12%[46.1 µM]	2%
COC(=O)C1=C(C)N(Cc2ccccc2)C(=S)NC1c1ccc(Br)cc1 (centres undefined)	2	nt	nt	?	-36%[14.2 µM]	nt
COc1ccc(CCNCC2C(Oc3ccc(Cl)cc3)C(=O)N2c2ccccc2C)cc1OC (centres undefined)	?	?	-13%	5%[46.1 µM]	11µM*	?
Cc1oc(-c2ccccc2Cl)nc1Cn1cccc1C1=NC(c2ccccc2)CO1 (centres undefined)	?	?	5%	7.3µM*	?	11µM*
CCN(CC)C(=O)Cn1c(=O)cc(C)c2c(C)nn(-c3cccc(Cl)c3C)c21	-21	-8%	nt	-25%[46.1 µM]	nt	nt
Nc1ccc(Cn2ccc3c4c(N)nc(N)nc4ccc32)cc1	-99*	?	nt	?	?	?
CCc1ccc2[nH]c3nc(SCCN4CCOCC4)nnc3c2c1	-91*	?	10%	nt	nt	?
CCCC(O)c1nnc(Nc2cccc(Cl)c2)s1 (centres undefined)	-1	nt	nt	nt	nt	nt
Cc1ccc(NC2=C(NCCO)C(=O)c3ccccc3C2=O)cc1	14	0%	?	?	?	5%
COc1ccccc1-c1noc(-c2ccc(NCc3ccco3)c([N+](=O)[O-])c2)n1	33	22%	nt	5%[46.1 µM]	20%[46.1 µM]	nt
NC(=O)c1ccsc1NC(=O)COC(=O)/C=C/c1ccccc1[N+](=O)[O-]	-8	32µM*	nt	12%	?	-5%
O=C(NNc1ncccc1Cl)c1c(Cl)cccc1Cl	-67*	-4%	-11%	7%	0%	16%
COc1ccc(CC(=O)NCc2ccc3c(c2)CCN3C(=O)c2cccc(C)c2)cc1	-14	?	nt	?	nt	nt
C=C1C(O)[C@@H]2O[C@]3(CC[C@H](/C=C/C(C)[C@@H]4CC(C)=CC5(O[C@H](C[C@@](C)(O)C(=O)O)CCC5O)O4)O3)CC[C@H]2O[C@@H]1C(O)CC(C)[C@H]1OC2(CCCCO2)CCC1C (some centres undefined)	nt	1µM*	nt	nt	nt	?
Cc1ccccc1-c1nc(C(=O)NCC2CCCO2)cc2c1[nH]c1ccccc12 (centres undefined)	-23	?	-6%	nt	nt	?
C[C@@H]1CN([C@H](C)CO)S(=O)(=O)c2ccc(Br)cc2O[C@@H]1CN(C)Cc1ccc(-c2ccccc2)cc1	-10	-23%	nt	nt	nt	nt
CCOc1ccc(CN2CCN(C(=O)c3cccc(F)c3)CC2)cc1	?	nt	-28%	?	?	11µM*
Cc1ccc(-c2csc3ncnc(-n4nnc5ccccc54)c23)cc1C	-32	?	-4%	3%	?	?
COc1ccc(CNc2cc(C)nc3ccc(OC)cc23)cc1	-14	-29%	-4%	nt	?	14µM*
SMILES	HCMV inh	FMDV inh	FBPA Giardia inh	LASV entry inh	Marburg entry inh	HCV inh
CC(=O)c1ccc(F)c(-c2cc(C)cc3c2OC(CNC(=O)c2cnc4ccccn4c2=O)C3)c1 (centres undefined)	nt	16%	nt	nt	nt	nt
Cc1cc([N+](=O)[O-])c2[nH]c(C(=O)N/N=C/c3ccccc3C(=O)O)c(-c3ccccc3)c2c1	-80*	-5%	?	-7%	-14%	?
CCOc1ccccc1NC(=O)CSc1nc2c(c(=O)[nH]1)CCC2	7	6%	nt	?	?	nt
COc1ccccc1C(=O)Nc1c(C)cc(Br)cc1C	-61*	-2%	4%	nt	nt	?
COC(=O)c1sc2nc(C)cc(C)c2c1N	-18	35%	-14%	21%[46.1 µM]	?	10%
O=C(c1ccc(N2CCN(C(=O)c3ccc(F)c(F)c3)CC2)cc1)c1cccc(F)c1	-72*	0%	nt	nt	nt	?
CCN(CC)C(=O)Cn1cc(S(=O)(=O)CC(=O)Nc2ccc(C(N)=O)cc2)c2ccccc21	-19	0%	2%	nt	nt	0.56µM*
Cc1nn(-c2ccc(C(=O)N3CCN(S(=O)(=O)c4ccccc4C(F)(F)F)CC3)cc2)c(C)c1Cl	-23	?	nt	nt	nt	0%
COc1ccc2[nH]cc(CCNc3ccnc(-c4ccccc4Cl)n3)c2c1	nt	?	-5%	nt	nt	nt
Cc1ccc(-n2nc3c(N4CCC(C(=O)N5CCCCCC5)CC4)nnc(C)c3c2C)cc1	nt	-26%	nt	nt	nt	-26%
CCS(=O)(=O)c1ncc(Cl)c(C(=O)Nc2ccc(C)cc2)n1	-100*	14µM*	10%	?	7.9µM*	?
CC(C)C[C@H]1COc2cc(N3CCCC3)ccc2S(=O)(=O)N1	-25	nt	nt	nt	?	nt
CCN(C(=O)c1cc2c(s1)-c1ccccc1OC2)c1cc(OC)ccc1OC	5	0%	-10%	nt	nt	13µM*
CC(=O)N1c2ccc(S(=O)(=O)N3CCCC(C(=O)Nc4cc(C)cc(C)c4)C3)cc2CC1C (centres undefined)	8	-18%	9%	nt	nt	-29%
